Data from PubChem BioAssay AID1159580 (chemical genetic matrix, 2015).
About 2,000 (36%) of roughly 5,500 compounds were called active. Inconclusive results (about 18%) are left out. The list shows a part of the results. Unmarked numbers belong to inactive results. Cut-off read from the data, not from the text of the source: active = normalized growth mostly below about 0.91 (no sharp cut-off); inconclusive = no clear call, values can overlap the other calls; inactive = mostly above about 0.92.

Experiment: chemical genetic growth profiling, strain panel (AID 1159580);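 note: tested at 20 µM; growth read once vehicle control cultures reached saturation at 30 °C; 1 = growth at the plate median or of vehicle wells; lower values mean less growth of the strain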
Conditions: S. cerevisiae deletion strains, growth OD
[1] = locus YAL021C, strain ccr4, active compounds read low
[2] = locus YAL026C, strain drs2, active compounds read low
[3] = locus YAL030W, strain snc1, active compounds read low
[4] = locus YBL061C, strain skt5, active compounds read low
[5] = locus YBR009C, strain hhf1, active compounds read low
[6] = locus YBR023C, strain chs3, active compounds read low
[7] = locus YBR171W, strain sec66, active compounds read low
[8] = locus YBR231C, strain swc5, active compounds read low
[9] = locus YBR279W, strain paf1, active compounds read low
[10] = locus YCL011C, strain gbp2, active compounds read low
[11] = locus YCL016C, strain dcc1, active compounds read low
[12] = locus YCL061C, strain MRC1, active compounds read low
[13] = locus YCL069W, strain vba3, active compounds read low
[14] = locus YCR088W, strain abp1, active compounds read low
[15] = locus YDL005C, strain med2, active compounds read low
[16] = locus YDL040C, strain nat1, active compounds read low
[17] = locus YDR001C, strain nth1, active compounds read low
[18] = locus YDR069C, strain doa4, active compounds read low
[19] = locus YDR137W, strain rgp1, active compounds read low
[20] = locus YDR159W, strain sac3, active compounds read low
[21] = locus YDR297W, strain sur2, active compounds read low
[22] = locus YDR334W, strain swr1, active compounds read low
[23] = locus YDR335W, strain msn5, active compounds read low
[24] = locus YDR392W, strain spt3, active compounds read low
[25] = locus YEL003W, strain gim4, active compounds read low
[26] = locus YEL037C, strain rad23, active compounds read low
[27] = locus YEL061C, strain CIN8 (second series), active compounds read low
[28] = locus YER015W, strain faa2, active compounds read low
[29] = locus YER016W, strain bim1, active compounds read low
[30] = locus YER111C, strain swi4, active compounds read low
[31] = locus YER155C, strain BEM2 (second series), active compounds read low
[32] = locus YFR010W, strain ubp6, active compounds read low
[33] = locus YGL167C, strain pmr1, active compounds read low
[34] = locus YGL173C, strain kem1, active compounds read low
[35] = locus YGL227W, strain vid30, active compounds read low
[36] = locus YGL240W, strain doc1, active compounds read low
[37] = locus YGL253W, strain hxk2, active compounds read low
[38] = locus YHR013C, strain ard1, active compounds read low
[39] = locus YHR027C, strain rpn1, active compounds read low
[40] = locus YHR142W, strain chs7, active compounds read low
[41] = locus YJL092W, strain hpr5, active compounds read low
[42] = locus YJL095W, strain BCK1 (second series), active compounds read low
[43] = locus YJL115W, strain asf1, active compounds read low
[44] = locus YJL129C, strain trk1, active compounds read low
[45] = locus YJL154C, strain vps35, active compounds read low
[46] = locus YJL164C, strain tpk1, active compounds read low
[47] = locus YJL166W, strain qcr8, active compounds read low
[48] = locus YJL187C, strain SWE1, active compounds read low
[49] = locus YKL160W, strain elf1, active compounds read low
[50] = locus YKR026C, strain gcn3, active compounds read low
[51] = locus YKR091W, strain srl3, active compounds read low
[52] = locus YLL001W, strain dnm1, active compounds read low
[53] = locus YLL026W, active compounds read low
[54] = locus YLL041C, strain sdh2, active compounds read low
[55] = locus YLR027C, strain aat2, active compounds read low
[56] = locus YLR221C, strain rsa3, active compounds read low
[57] = locus YLR258W, strain gsy2, active compounds read low
[58] = locus YLR262C, strain YPT6 (second series), active compounds read low
[59] = locus YLR320W, strain mms22, active compounds read low
[60] = locus YLR342W, strain FKS1, active compounds read low
[61] = locus YLR357W, strain rsc2, active compounds read low
[62] = locus YLR370C, strain arc18, active compounds read low
[63] = locus YLR384C, strain iki3, active compounds read low
[64] = locus YML120C, strain ndi1, active compounds read low
[65] = locus YMR058W, strain fet3, active compounds read low
[66] = locus YMR125W, strain sto1, active compounds read low
[67] = locus YMR129W, active compounds read low
[68] = locus YMR205C, strain PFK2, active compounds read low
[69] = locus YMR231W, strain pep5, active compounds read low
[70] = locus YNL071W, strain lat1, active compounds read low
[71] = locus YNL209W, strain ssb2, active compounds read low
[72] = locus YNL248C, strain rpa49, active compounds read low
[73] = locus YNL322C, strain KRE1 (second series), active compounds read low
[74] = locus YNR049C, strain mso1, active compounds read low
[75] = locus YOR001W, strain rrp6, active compounds read low
[76] = locus YOR070C, strain gyp1, active compounds read low
[77] = locus YOR080W, strain dia2, active compounds read low
[78] = locus YOR083W, strain WHI5, active compounds read low
[79] = locus YOR106W, strain vam3, active compounds read low
[80] = locus YOR265W, strain rbl2, active compounds read low
[81] = locus YOR270C, strain vph1, active compounds read low
[82] = locus YOR290C, strain snf2, active compounds read low
[83] = locus YPL051W, strain arl3, active compounds read low
[84] = locus YPL078C, strain atp4, active compounds read low
[85] = locus YPL106C, strain sse1, active compounds read low
[86] = locus YPL240C, strain hsp82, active compounds read low

## C[C@H]1CC[C@@H](C(C)(C)O)CC2=C1CC[C@@H]2C
[1]
  normalized growth: 1
[2]
  normalized growth: 0.984
[3]
  normalized growth: 0.995
[4]
  normalized growth: 0.985
[5]
  normalized growth: 0.914
[6]
  normalized growth: 0.959
[7]
  normalized growth: 0.978
[8]
  normalized growth: 1.01
[9]
  normalized growth: 0.996
[10]
  normalized growth: 0.982
[11]
  normalized growth: 0.976
[12]
  normalized growth: 0.995
[13]
  normalized growth: 0.997
[14]
  normalized growth: 0.993
[15]
  normalized growth: 0.998
[16]
  normalized growth: 0.983
[17]
  normalized growth: 0.988
[18]
  normalized growth: 0.981
[19]
  normalized growth: 0.91
[20]
  normalized growth: 0.912
Locus YDR195W, strain ref2
  normalized growth: 0.822 (active)
[21]
  normalized growth: 0.988
[22]
  normalized growth: 1.01
[23]
  normalized growth: 0.992
[24]
  normalized growth: 0.552 (active)
[25]
  normalized growth: 0.984
[26]
  normalized growth: 0.994
[27]
  normalized growth: 1
[28]
  normalized growth: 1.01
[29]
  normalized growth: 0.967
[30]
  normalized growth: 0.984
[31]
  normalized growth: 0.927
[32]
  normalized growth: 0.962
[33]
  normalized growth: 0.985
[34]
  normalized growth: 0.961
[35]
  normalized growth: 0.999
[36]
  normalized growth: 0.934
[37]
  normalized growth: 1
[38]
  normalized growth: 0.999
[39]
  normalized growth: 0.994
Locus YHR030C, strain SLT2, active compounds read low
  normalized growth: 0.819 (active)
Locus YHR079C, strain IRE1, active compounds read low
  normalized growth: 0.767 (active)
[40]
  normalized growth: 0.884
[41]
  normalized growth: 0.995
[42]
  normalized growth: 0.99
Locus YJL095W, strain BCK1, active compounds read low
  normalized growth: 0.9
[43]
  normalized growth: 0.994
[44]
  normalized growth: 0.983
[45]
  normalized growth: 0.992
[46]
  normalized growth: 0.965
[47]
  normalized growth: 0.948
[48]
  normalized growth: 0.987
Locus YJR066W, strain TOR1, active compounds read low
  normalized growth: 0.92
[49]
  normalized growth: 0.979
[50]
  normalized growth: 0.97
[51]
  normalized growth: 0.993
[52]
  normalized growth: 0.991
[53]
  normalized growth: 0.978
[54]
  normalized growth: 0.993
[55]
  normalized growth: 0.979
Locus YLR113W, strain HOG1, active compounds read low
  normalized growth: 0.764 (active)
[56]
  normalized growth: 0.924
[57]
  normalized growth: 0.971
[58]
  normalized growth: 0.841 (active)
[59]
  normalized growth: 0.896
[60]
  normalized growth: 0.989
[61]
  normalized growth: 0.893
[62]
  normalized growth: 0.987
[63]
  normalized growth: 0.995
[64]
  normalized growth: 0.972
[65]
  normalized growth: 0.993
[66]
  normalized growth: 0.977
[67]
  normalized growth: 0.986
[68]
  normalized growth: 0.896
[69]
  normalized growth: 0.999
[70]
  normalized growth: 0.952
Locus YNL183C, strain NPR1, active compounds read low
  normalized growth: 0.869
[71]
  normalized growth: 0.995
[72]
  normalized growth: 0.983
[73]
  normalized growth: 0.987
[74]
  normalized growth: 0.995
[75]
  normalized growth: 0.958
[76]
  normalized growth: 0.978
[77]
  normalized growth: 1
[78]
  normalized growth: 0.975
[79]
  normalized growth: 0.972
Locus YOR231W, strain MKK1, active compounds read low
  normalized growth: 0.849 (active)
[80]
  normalized growth: 0.983
[81]
  normalized growth: 0.97
[82]
  normalized growth: 0.925
[83]
  normalized growth: 0.979
[84]
  normalized growth: 0.986
[85]
  normalized growth: 0.889
[86]
  normalized growth: 1.01
Locus YPL256C, strain CLN2, active compounds read low
  normalized growth: 0.796 (active)

## C=CC(N)CCC(=O)O (stereo not drawn)
Locus YAL013W, strain DEP1, active compounds read low
  normalized growth: 1.02
[1]
  normalized growth: 0.971
[2]
  normalized growth: 0.984
[3]
  normalized growth: 0.985
Locus YAL040C, strain CLN3, active compounds read low
  normalized growth: 1.07
[4]
  normalized growth: 0.976
[5]
  normalized growth: 0.99
[6]
  normalized growth: 0.965
[7]
  normalized growth: 0.955
[8]
  normalized growth: 0.99
[9]
  normalized growth: 0.986
[10]
  normalized growth: 0.975
[11]
  normalized growth: 0.976
Locus YCL061C, strain MRC1 (second series), active compounds read low
  normalized growth: 1
[12]
  normalized growth: 0.973
[13]
  normalized growth: 0.98
[14]
  normalized growth: 0.986
[15]
  normalized growth: 0.977
[16]
  normalized growth: 0.984
[17]
  normalized growth: 0.975
[18]
  normalized growth: 0.992
[19]
  normalized growth: 0.94
Locus YDR150W, strain NUM1, active compounds read low
  normalized growth: 1
[20]
  normalized growth: 1.01
Locus YDR195W, strain ref2
  normalized growth: 1
[21]
  normalized growth: 0.986
[22]
  normalized growth: 0.972
[23]
  normalized growth: 0.981
Locus YDR363W, strain ESC2, active compounds read low
  normalized growth: 0.993
[24]
  normalized growth: 0.922
[25]
  normalized growth: 0.996
[26]
  normalized growth: 0.975
[27]
  normalized growth: 0.982
Locus YER002W, strain NOP16, active compounds read low
  normalized growth: 0.993
[28]
  normalized growth: 0.992
[29]
  normalized growth: 0.999
[30]
  normalized growth: 0.973
[31]
  normalized growth: 0.988
[32]
  normalized growth: 0.972
[33]
  normalized growth: 0.973
[34]
  normalized growth: 0.975
[35]
  normalized growth: 0.99
[36]
  normalized growth: 0.993
[37]
  normalized growth: 0.98
Locus YGR078C, strain PAC10, active compounds read low
  normalized growth: 0.987
Locus YGR229C, strain SMI1, active compounds read low
  normalized growth: 1.03
[38]
  normalized growth: 0.973
[39]
  normalized growth: 0.972
[40]
  normalized growth: 0.94
[41]
  normalized growth: 0.983
[42]
  normalized growth: 0.987
[43]
  normalized growth: 0.972
[44]
  normalized growth: 0.977
[45]
  normalized growth: 0.974
[46]
  normalized growth: 0.979
[47]
  normalized growth: 0.971
[48]
  normalized growth: 0.983
Locus YJR075W, strain HOC1, active compounds read low
  normalized growth: 1.01
[49]
  normalized growth: 0.964
[50]
  normalized growth: 0.983
[51]
  normalized growth: 0.985
[52]
  normalized growth: 0.96
[53]
  normalized growth: 1
[54]
  normalized growth: 0.981
[55]
  normalized growth: 0.984
[56]
  normalized growth: 0.958
[57]
  normalized growth: 0.981
[58]
  normalized growth: 0.975
[59]
  normalized growth: 0.952
[60]
  normalized growth: 0.97
[61]
  normalized growth: 0.971
[62]
  normalized growth: 0.968
[63]
  normalized growth: 0.965
[64]
  normalized growth: 0.981
[65]
  normalized growth: 0.98
[66]
  normalized growth: 0.968
[67]
  normalized growth: 0.988
[68]
  normalized growth: 0.955
[69]
  normalized growth: 0.97
Locus YMR307W, strain GAS1, active compounds read low
  normalized growth: 1.02
[70]
  normalized growth: 0.986
Locus YNL128W, strain TEP1, active compounds read low
  normalized growth: 0.972
Locus YNL175C, strain NOP13, active compounds read low
  normalized growth: 0.99
Locus YNL197C, strain WHI3, active compounds read low
  normalized growth: 0.994
[71]
  normalized growth: 0.991
Locus YNL224C, strain SQS1, active compounds read low
  normalized growth: 0.991
[72]
  normalized growth: 0.968
[73]
  normalized growth: 0.967
[74]
  normalized growth: 0.994
[75]
  normalized growth: 0.996
[76]
  normalized growth: 0.998
[77]
  normalized growth: 0.974
Locus YOR083W, strain WHI5 (second series), active compounds read low
  normalized growth: 0.991
[78]
  normalized growth: 0.967
[79]
  normalized growth: 0.961
[80]
  normalized growth: 0.98
[81]
  normalized growth: 0.939
[82]
  normalized growth: 0.945
[83]
  normalized growth: 0.973
Locus YPL055C, strain LGE1, active compounds read low
  normalized growth: 1
[84]
  normalized growth: 0.961
[85]
  normalized growth: 0.971
[86]
  normalized growth: 0.986
